Bioassay records from PubChem BioAssay.
The list is not random: actives were taken first. Their share in the collection is about 2.8%.
Shn3 3UTR inh: Schnurri-3 reporter inhibition in Clone20 osteoblasts; Clone20 osteoblast Shn3 3'UTR firefly luciferase, 24 h; inhibition, % at 12.5 µM; 360,000 tested, 0.52% active; AID 588674;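 active = mean inhibition of at least 75% with every replicate also reaching 75%; inconclusive = mean inhibition at least 75% but some replicate below; inactive = mean inhibition below 75%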;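 note: 0% = median of neutral control wells and 100% = pilot-screen positive control compound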
EBV LMP1 NFkB: Epstein-Barr LMP1 NF-kappaB reporter inhibition | 350,000 tested, 0.69% active | inhibition, % at 12.5 µM | AID 504558 | LMP1-induced NF-kappaB luciferase reporter cells, luminescence; in the data active = inhibition above about 41%; inconclusive = no clear call, values can overlap the other calls;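 note: 0% = neutral control wells and 100% = reference inhibitor control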
Peg3 prom inh-1: inhibitors of Peg3 promoter | 360,000 tested, 1.7% active | AID 588405 | HeLa PEG-Prom luciferase reporter, luminescence, overnight | inhibition, % at 20 µM;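 active = inhibition of at least 50% at 20 µM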
PAX8 inh HTS: PAX8 transcriptional activity inhibition; inhibition, % at 12.6 µM; AID 652154; RMG-I TPO-luciferase reporter, SteadyGlo, 24 h; 360,000 tested, 1.2% active;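 active = mean replicate inhibition at least 60% with every replicate also reaching 60%; inconclusive = only one of the two criteria is met; inactive = mean below 60% and not all replicates reaching 60%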;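 note: luciferase light reporting Pax8 driven TPO promoter activity; plate controls were median of neutral control wells for no effect and mitoxantrone controls for full effect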
HIF-2a block: inhibitors of HIF-2a | 786-0 RCC cells HIF-2a reporter, luciferase luminescence, overnight | inhibition, % at 18.8 µM | 360,000 tested, 0.72% active;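 active = inhibition of the luminescence signal of 40% or more relative to plate controls, in a single-dose primary screen at 18.75 µM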
MITF TRPM1 inh: inhibitors of MITF-driven TRPM1 promoter in melanoma cells; 330,000 tested, 0.83% active; SK-MEL-5 TRPM1 promoter luciferase, 24 h; AID 488899; inhibition, % at 12.5 µM;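 active = mean inhibition across replicates of 60% or more, whatever share of single replicates reaches that level; inconclusive = some that reach 60%, reason not given; inactive = mean inhibition across replicates below 60%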
Peg3 prom inh-2: confirmation of Peg3 promoter inhibitors. HeLa PEG-Prom luciferase reporter, luminescence, overnight. 1,300 tested, 84% active. inhibition, % at 20 µM. shares compounds with Peg3 prom inh-1;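 active = at 20 µM dose, 40% or more inhibition averaged across four replicates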
Active calls of the source: *; ? = inconclusive; nt = no result given.

SMILES	Shn3 3UTR inh	EBV LMP1 NFkB	Peg3 prom inh-1	PAX8 inh HTS	HIF-2a block	MITF TRPM1 inh	Peg3 prom inh-2
COc1ccc(NC(=O)c2c(N)no[n+]2[O-])cc1	23	-22	-82	-20	-98	-11	nt
CCc1nc2ccc(C(=O)Nc3cccc(OCC(=O)N(C)C)c3)cn2c1N(C)Cc1ccc(OC)cc1	39	nt	72*	-8	-3	nt	42*
CCCCNC(=O)C(C)N(CCN(C)C)C(=O)CCCN1C(=O)NC(c2ccc([N+](=O)[O-])cc2)C(C(=O)OCc2ccccc2)=C1C (stereo not given)	-5	4	57*	nt	-28	18	31
CN(C)c1ccc(/C=C2\SC(=O)N(CCc3nnc(N)s3)C2=O)cc1	69	73*	72*	50	58*	83*	54*
C/C(=N\NC(=O)c1nnn(-c2nonc2N)c1CN(C)c1ccccc1)c1ccccc1O	37	22	51*	21	14	12	71*
O=C(Cc1ccccn1)NCC[C@@H]1CC[C@H](NC(=O)Nc2ccccc2)[C@@H](CO)O1	nt	nt	nt	-4	nt	nt	nt
CNC[C@H]1Oc2ccc(NS(=O)(=O)c3ccccc3)cc2C(=O)N([C@@H](C)CO)C[C@@H]1C	nt	nt	nt	-13	nt	nt	nt
COc1ccccc1N1CCN(C(=O)c2sc3ncnc(N4CCN(c5ccccn5)CC4)c3c2C)CC1	35	24	84*	nt	7	16	74*
Cc1nc(N2CCN(S(=O)(=O)c3ccccc3C#N)CC2)c2c(-c3ccccc3)csc2n1	0	-4	54*	-9	18	39	62*
CSc1ncc(Cl)c(C(=O)Nc2nnc(SC/C=C/c3ccccc3)s2)n1	-37	0	13	nt	7	10	nt
CC1=NN(C(N)=S)C(=O)C1N=Nc1cccc(C)c1 (stereo not given)	-53	-10	-167	-55	-212	-52	nt
COc1ccccc1-c1ccc2c(c1)[C@@H]1[C@@H](CCN1C(=O)C1CCOCC1)[C@@H](CO)N2	nt	nt	nt	6	nt	nt	nt
O=C(CCCN1C(=O)/C(=C/c2cccc(Br)c2)SC1=S)Nc1cccnc1	-22	8	76*	94*	49*	9	96*
C[C@@H]1CCCCO[C@@H](CN(C)Cc2ccc(C(=O)O)cc2)[C@H](C)CN([C@@H](C)CO)C(=O)c2cc(NC(=O)Nc3ccc4c(c3)OCO4)ccc2O1	nt	nt	nt	-16	nt	nt	nt
COc1ccc(C2NC3=C(CCC3)C3(C#N)C4(N=C(N)C23C#N)OCCO4)cc1 (stereo not given)	22	8	67*	nt	38	17	30
COc1ccc(C(C(=O)NCC2CCCO2)N(Cc2cccs2)C(=O)c2snc(C(N)=O)c2N)cc1 (stereo not given)	-6	-3	51*	51	2	10	50*
CCN1C/C(=C/c2ccc(N3CCOCC3)cc2)C(=O)/C(=C/c2ccc(N3CCOCC3)cc2)C1	65	-69	101*	31	93*	93*	97*
C[C@@H]1CN([C@@H](C)CO)C(=O)Cc2cc(NC(=O)Cc3cn(C)c4ccccc34)ccc2O[C@H]1CN(C)Cc1ccncc1	nt	nt	nt	3	nt	nt	nt
COc1cc(NC(=O)c2cccc(C)c2)ccc1NC(=O)c1cc2ccccc2o1	16	1	60*	50	12	42	50*
Cc1c(C(=O)N2CCN(c3ccc(F)cc3)CC2)sc2ncnc(N3CCN(c4ccccn4)CC3)c12	30	25	50*	59	6	36	87*
O=Nc1c(-c2c(O)[nH]c3cc(Br)ccc23)[nH]c2ccccc12	-50	-59	101*	26	-17	-5	98*
O=C(Nc1cc(F)ccc1F)N1CCN(c2ccnc3cc(Cl)ccc23)CC1	82	33	18	6	32	13	nt
CCCOc1cccc(-c2cc(C(=O)N/N=C/c3cccnc3)c3ccccc3n2)c1	-19	nt	-44	-34	-144	-3	nt
COc1cccc(Nc2nc(C(N)Cc3ccccc3)cs2)n1 (stereo not given)	4	nt	89*	14	-5	nt	96*
COCCNC(=O)/C(C#N)=C/C=C/c1ccccc1[N+](=O)[O-]	52	-94	53*	80*	4	51	14
C[C@@H]1CN([C@@H](C)CO)C(=O)Cc2cc(NC(=O)C3CC3)ccc2O[C@H]1CN(C)Cc1ccccc1	nt	nt	nt	3	nt	nt	nt
